# Source: ChEMBL document CHEMBL1961873, “Compounds: GSK PKIS; Assays: Nanosyn kinase panel” (2012)
# Assays:
# [1] = molecular target: Sphingosine kinase 1 (Homo sapiens) (UniProt Q9NYA1); conditions: at 1 µM;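 note: mean SPHK1 inhibition value reported from the GSK PKIS kinase panel screen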
# [2] = molecular target: T1, Sphingosine kinase 2 (Homo sapiens) (UniProt Q9NRA0); conditions: at 0.1 µM
# T1 sequence (whole entry): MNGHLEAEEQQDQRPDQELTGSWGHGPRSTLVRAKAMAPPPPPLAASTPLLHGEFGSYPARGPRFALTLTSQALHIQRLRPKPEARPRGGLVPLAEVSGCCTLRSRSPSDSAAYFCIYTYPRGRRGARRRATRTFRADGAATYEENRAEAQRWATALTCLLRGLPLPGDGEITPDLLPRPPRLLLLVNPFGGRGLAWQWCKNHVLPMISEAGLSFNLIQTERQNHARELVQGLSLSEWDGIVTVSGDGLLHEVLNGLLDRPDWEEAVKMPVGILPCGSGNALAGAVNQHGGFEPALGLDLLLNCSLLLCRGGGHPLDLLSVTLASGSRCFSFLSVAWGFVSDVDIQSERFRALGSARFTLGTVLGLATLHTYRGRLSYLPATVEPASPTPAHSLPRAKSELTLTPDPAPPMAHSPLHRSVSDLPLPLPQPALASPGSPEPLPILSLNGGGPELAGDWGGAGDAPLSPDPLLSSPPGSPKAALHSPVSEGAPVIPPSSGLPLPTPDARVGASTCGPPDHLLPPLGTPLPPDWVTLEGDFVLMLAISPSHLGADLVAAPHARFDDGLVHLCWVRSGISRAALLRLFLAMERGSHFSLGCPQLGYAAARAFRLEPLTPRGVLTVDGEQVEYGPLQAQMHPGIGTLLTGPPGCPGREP
# [3] = molecular target: T1, Sphingosine kinase 2 (Homo sapiens); conditions: at 1 µM
# [4] = molecular target: Casein kinase II subunit alpha (Homo sapiens) (UniProt P68400); conditions: at 0.1 µM
# [5] = molecular target: Casein kinase II subunit alpha (Homo sapiens) (UniProt P68400); conditions: at 1 µM
# [6] = molecular target: T2, Inhibitor of nuclear factor kappa-B kinase subunit alpha (Homo sapiens) (UniProt O15111); conditions: at 0.1 µM
# T2 sequence (whole entry): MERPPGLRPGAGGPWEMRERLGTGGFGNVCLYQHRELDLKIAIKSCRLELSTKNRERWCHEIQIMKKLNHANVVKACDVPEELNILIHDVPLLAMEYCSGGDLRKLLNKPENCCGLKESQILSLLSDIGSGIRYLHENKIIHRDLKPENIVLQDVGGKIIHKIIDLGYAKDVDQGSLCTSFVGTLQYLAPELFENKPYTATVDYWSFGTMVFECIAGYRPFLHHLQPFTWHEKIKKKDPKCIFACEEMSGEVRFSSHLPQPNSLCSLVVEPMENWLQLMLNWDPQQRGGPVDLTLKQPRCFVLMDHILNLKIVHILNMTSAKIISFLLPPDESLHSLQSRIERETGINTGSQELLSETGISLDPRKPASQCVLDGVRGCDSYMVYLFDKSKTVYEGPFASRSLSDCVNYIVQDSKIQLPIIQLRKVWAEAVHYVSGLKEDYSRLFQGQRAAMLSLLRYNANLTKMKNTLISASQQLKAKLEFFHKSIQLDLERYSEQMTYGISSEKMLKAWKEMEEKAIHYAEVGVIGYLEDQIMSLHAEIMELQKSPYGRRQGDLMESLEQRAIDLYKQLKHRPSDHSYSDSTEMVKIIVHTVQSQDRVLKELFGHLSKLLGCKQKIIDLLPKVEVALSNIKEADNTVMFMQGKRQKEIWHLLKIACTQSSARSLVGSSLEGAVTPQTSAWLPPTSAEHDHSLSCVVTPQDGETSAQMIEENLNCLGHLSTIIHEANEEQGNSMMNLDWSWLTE
# [7] = molecular target: T2, Inhibitor of nuclear factor kappa-B kinase subunit alpha (Homo sapiens); conditions: at 1 µM
# [8] = molecular target: T3, Inhibitor of nuclear factor kappa-B kinase subunit beta (Homo sapiens) (UniProt O14920); conditions: at 0.1 µM
# T3 sequence (whole entry): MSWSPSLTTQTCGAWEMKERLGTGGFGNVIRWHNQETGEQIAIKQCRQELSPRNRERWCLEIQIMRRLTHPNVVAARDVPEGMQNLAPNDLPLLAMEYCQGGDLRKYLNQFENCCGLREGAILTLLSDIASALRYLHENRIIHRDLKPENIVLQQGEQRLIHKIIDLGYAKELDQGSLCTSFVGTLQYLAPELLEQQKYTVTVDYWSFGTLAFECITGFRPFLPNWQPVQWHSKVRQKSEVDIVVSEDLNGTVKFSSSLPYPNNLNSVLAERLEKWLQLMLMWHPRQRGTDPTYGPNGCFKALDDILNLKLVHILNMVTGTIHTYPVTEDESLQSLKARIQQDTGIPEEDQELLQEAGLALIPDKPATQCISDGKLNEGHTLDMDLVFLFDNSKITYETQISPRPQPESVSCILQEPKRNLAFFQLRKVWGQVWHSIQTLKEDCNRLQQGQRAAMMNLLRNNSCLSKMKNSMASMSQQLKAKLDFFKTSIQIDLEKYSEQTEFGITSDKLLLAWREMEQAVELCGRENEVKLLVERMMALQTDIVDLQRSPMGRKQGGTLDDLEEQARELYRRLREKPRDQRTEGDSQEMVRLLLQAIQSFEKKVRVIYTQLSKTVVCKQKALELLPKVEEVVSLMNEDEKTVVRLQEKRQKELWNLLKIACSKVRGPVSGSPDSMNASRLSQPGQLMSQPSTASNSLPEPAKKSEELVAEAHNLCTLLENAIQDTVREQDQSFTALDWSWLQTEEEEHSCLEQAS
# [9] = molecular target: T3, Inhibitor of nuclear factor kappa-B kinase subunit beta (Homo sapiens); conditions: at 1 µM
# [10] = molecular target: T4, Inhibitor of nuclear factor kappa-B kinase subunit epsilon (Homo sapiens) (UniProt Q14164); conditions: at 0.1 µM
# T4 sequence (whole entry): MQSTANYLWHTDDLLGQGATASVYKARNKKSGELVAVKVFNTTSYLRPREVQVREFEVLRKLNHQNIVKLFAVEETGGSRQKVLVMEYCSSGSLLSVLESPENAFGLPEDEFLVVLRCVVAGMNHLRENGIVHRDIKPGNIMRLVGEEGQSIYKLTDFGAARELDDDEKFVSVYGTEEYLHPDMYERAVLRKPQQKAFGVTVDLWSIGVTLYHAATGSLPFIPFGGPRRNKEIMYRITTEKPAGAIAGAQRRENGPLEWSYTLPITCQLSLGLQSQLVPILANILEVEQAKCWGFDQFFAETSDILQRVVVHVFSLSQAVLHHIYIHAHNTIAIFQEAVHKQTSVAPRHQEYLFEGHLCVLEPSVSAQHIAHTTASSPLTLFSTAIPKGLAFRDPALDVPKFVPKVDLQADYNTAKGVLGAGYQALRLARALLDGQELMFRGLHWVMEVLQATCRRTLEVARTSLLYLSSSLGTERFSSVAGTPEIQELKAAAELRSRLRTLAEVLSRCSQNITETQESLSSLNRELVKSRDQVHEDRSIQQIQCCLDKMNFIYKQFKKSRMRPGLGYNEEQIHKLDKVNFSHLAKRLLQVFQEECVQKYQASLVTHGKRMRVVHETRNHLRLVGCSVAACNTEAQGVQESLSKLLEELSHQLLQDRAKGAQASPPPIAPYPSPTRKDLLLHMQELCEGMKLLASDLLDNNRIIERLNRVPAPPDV
# [11] = molecular target: T4, Inhibitor of nuclear factor kappa-B kinase subunit epsilon (Homo sapiens); conditions: at 1 µM
# [12] = molecular target: T5, Serine/threonine-protein kinase Nek1 (Homo sapiens) (UniProt Q96PY6); conditions: at 0.1 µM
# T5 sequence (whole entry): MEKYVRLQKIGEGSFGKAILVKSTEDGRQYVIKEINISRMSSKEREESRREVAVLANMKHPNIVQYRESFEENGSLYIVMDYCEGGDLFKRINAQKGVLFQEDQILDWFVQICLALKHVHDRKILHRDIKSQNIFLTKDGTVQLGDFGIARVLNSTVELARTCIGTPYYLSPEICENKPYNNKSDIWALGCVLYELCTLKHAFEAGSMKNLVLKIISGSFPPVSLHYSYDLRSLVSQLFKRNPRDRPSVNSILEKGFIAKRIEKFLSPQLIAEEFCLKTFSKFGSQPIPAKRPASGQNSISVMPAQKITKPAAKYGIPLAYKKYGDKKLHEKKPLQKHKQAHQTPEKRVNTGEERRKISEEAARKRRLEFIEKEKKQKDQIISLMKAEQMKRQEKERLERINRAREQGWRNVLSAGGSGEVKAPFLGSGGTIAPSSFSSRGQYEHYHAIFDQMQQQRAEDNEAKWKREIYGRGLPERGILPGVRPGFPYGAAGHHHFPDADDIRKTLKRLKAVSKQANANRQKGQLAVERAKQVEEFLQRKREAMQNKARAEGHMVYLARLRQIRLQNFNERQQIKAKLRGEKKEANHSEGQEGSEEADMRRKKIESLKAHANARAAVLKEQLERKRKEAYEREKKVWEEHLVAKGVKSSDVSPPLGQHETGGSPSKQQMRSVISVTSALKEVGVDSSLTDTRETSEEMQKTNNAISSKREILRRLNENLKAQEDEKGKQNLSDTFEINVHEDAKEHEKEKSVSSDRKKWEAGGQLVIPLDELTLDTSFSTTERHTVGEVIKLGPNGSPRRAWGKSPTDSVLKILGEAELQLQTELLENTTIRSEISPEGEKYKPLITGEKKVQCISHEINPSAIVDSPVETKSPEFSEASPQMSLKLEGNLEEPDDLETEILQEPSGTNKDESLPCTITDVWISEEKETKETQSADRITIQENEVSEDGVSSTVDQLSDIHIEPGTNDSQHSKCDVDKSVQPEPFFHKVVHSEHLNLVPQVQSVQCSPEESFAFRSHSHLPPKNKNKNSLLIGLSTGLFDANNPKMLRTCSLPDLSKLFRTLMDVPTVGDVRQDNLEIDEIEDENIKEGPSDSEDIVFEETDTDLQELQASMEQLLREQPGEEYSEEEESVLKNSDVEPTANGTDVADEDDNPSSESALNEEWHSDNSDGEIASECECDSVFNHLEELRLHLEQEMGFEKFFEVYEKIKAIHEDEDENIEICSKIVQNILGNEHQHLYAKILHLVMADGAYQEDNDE
# [13] = molecular target: T5, Serine/threonine-protein kinase Nek1 (Homo sapiens); conditions: at 1 µM
# [14] = molecular target: T6, Serine/threonine-protein kinase Nek2 (Homo sapiens) (UniProt P51955); conditions: at 0.1 µM
# T6 sequence (whole entry): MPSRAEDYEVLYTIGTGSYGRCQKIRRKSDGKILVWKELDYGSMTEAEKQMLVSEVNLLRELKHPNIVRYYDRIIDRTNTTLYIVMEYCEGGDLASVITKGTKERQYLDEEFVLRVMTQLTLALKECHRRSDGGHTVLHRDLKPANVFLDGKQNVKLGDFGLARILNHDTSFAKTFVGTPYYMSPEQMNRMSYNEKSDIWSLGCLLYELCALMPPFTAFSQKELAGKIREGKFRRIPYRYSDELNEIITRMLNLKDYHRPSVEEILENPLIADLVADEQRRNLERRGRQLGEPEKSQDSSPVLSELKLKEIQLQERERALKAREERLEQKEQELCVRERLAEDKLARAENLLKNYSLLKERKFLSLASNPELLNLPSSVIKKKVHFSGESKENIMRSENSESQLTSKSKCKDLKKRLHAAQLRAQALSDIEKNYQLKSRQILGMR
# [15] = molecular target: T6, Serine/threonine-protein kinase Nek2 (Homo sapiens); conditions: at 1 µM
# [16] = molecular target: Serine/threonine-protein kinase Nek6 (Homo sapiens) (UniProt Q9HC98); conditions: at 0.1 µM
# [17] = molecular target: Serine/threonine-protein kinase Nek6 (Homo sapiens) (UniProt Q9HC98); conditions: at 1 µM
# [18] = molecular target: Serine/threonine-protein kinase Nek7 (Homo sapiens) (UniProt Q8TDX7); conditions: at 0.1 µM
# [19] = molecular target: Serine/threonine-protein kinase Nek7 (Homo sapiens) (UniProt Q8TDX7); conditions: at 1 µM
# [20] = molecular target: T7, Serine/threonine-protein kinase Nek9 (Homo sapiens) (UniProt Q8TD19); conditions: at 0.1 µM;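 note: reported value is the mean percent inhibition of NEK9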
# T7 sequence (whole entry): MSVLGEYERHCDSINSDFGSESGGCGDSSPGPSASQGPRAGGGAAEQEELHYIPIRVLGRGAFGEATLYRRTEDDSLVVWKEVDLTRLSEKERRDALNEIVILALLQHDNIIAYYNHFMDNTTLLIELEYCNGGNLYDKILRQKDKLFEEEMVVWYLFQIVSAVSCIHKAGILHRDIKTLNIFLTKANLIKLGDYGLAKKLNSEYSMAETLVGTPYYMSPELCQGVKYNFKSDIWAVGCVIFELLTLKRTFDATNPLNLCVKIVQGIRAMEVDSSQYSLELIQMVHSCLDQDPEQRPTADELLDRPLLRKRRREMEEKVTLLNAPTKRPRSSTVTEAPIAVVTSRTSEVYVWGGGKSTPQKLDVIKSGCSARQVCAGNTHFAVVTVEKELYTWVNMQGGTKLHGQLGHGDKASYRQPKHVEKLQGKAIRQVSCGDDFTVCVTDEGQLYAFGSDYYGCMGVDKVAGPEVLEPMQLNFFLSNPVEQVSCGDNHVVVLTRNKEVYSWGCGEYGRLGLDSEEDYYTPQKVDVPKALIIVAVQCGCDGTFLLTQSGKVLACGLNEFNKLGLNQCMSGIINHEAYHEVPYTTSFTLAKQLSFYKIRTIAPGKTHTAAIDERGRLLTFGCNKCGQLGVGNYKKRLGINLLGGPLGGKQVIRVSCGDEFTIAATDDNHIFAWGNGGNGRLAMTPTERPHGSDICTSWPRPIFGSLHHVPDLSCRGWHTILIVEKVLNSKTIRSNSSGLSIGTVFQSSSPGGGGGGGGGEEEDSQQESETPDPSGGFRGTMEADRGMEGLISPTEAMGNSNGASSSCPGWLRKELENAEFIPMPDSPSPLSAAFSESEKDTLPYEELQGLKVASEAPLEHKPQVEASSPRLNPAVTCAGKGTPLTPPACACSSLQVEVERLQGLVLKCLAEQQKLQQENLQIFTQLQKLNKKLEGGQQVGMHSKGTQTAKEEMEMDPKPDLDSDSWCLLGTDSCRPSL
# Chain of Serine/threonine-protein kinase Nek7 (Homo sapiens) (Q8TDX7 whole entry, looked up): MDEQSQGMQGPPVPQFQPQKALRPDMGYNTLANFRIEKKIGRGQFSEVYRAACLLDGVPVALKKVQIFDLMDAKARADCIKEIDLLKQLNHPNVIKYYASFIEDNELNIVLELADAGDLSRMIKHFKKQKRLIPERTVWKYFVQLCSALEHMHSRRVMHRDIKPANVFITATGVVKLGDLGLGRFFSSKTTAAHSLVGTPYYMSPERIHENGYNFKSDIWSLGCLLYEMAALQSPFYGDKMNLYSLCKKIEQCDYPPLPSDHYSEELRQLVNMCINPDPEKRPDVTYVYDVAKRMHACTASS
# Chain of Casein kinase II subunit alpha (Homo sapiens) (P68400 whole entry, looked up): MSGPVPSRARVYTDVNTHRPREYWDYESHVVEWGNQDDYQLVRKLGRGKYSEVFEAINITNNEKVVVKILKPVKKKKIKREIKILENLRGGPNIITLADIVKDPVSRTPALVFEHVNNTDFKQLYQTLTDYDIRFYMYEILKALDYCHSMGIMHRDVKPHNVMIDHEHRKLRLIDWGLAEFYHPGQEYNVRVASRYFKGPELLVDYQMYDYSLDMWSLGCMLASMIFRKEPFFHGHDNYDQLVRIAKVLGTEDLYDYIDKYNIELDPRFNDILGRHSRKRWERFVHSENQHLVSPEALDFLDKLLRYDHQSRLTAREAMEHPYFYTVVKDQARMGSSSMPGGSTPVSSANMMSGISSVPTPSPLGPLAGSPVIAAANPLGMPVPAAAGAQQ
# Chain of Serine/threonine-protein kinase Nek6 (Homo sapiens) (Q9HC98 whole entry): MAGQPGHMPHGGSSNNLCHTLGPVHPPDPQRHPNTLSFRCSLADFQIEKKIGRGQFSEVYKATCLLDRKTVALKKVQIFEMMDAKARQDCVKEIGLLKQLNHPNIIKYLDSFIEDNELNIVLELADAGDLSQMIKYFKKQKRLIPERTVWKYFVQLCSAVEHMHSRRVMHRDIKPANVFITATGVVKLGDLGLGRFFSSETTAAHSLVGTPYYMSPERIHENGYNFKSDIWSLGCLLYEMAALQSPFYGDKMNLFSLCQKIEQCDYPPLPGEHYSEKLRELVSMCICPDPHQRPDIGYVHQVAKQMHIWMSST
# Chain of Sphingosine kinase 1 (Homo sapiens) (Q9NYA1 whole entry): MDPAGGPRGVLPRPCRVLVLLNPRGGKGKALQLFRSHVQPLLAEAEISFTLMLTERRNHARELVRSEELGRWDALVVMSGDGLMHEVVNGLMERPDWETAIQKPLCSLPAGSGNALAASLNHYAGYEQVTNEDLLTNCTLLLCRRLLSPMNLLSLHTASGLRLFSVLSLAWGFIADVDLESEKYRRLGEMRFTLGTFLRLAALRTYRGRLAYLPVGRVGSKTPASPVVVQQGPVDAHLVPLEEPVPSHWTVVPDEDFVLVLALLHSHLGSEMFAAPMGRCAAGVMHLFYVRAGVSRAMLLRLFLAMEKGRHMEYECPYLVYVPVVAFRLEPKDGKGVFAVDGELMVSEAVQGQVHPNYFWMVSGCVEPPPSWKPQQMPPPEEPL
Compound,inhibition [1] [%],inhibition [2] [%],inhibition [3] [%],inhibition [4] [%],inhibition [5] [%],inhibition [6] [%],inhibition [7] [%],inhibition [8] [%],inhibition [9] [%],inhibition [10] [%],inhibition [11] [%],inhibition [12] [%],inhibition [13] [%],inhibition [14] [%],inhibition [15] [%],inhibition [16] [%],inhibition [17] [%],inhibition [18] [%],inhibition [19] [%],inhibition [20] [%]
NS(=O)(=O)c1cccc(-c2cc3ccncc3cc2OCc2ccccc2)c1,0.02,-1.2,0.96,1.61,-1.22,8.21,10.9,7.94,10.7,4.52,5.04,2.64,2.55,5.53,6.81,0.87,-0.35,5.92,3.78,2.36
Cc1ccc(O)cc1Nc1ccnc2ccc(S(C)(=O)=O)cc12,-1.32,1.04,1.77,3.63,8.35,5.42,9.92,6.57,8.43,6.64,6.97,2.87,5.3,5.76,4.61,1.23,4.89,5.32,4.35,4.3
